38 compounds from ChEMBL document CHEMBL4513141, “CO-ADD screening of NIH (USA) - Clinical Collection” (2021) can be followed below.

Results with a measured potency or affinity are listed apart.

For one experiment, the system named is Klebsiella pneumoniae. The conditions noted are these: Concentration 20 uM; ASSAY_TEST Inhibition of Bacterial Growth; detection method Absorption (OD600); MEDIA CAMHB; plate type 384well; NBS; CORNING #3640; time 18 hr.
As to `C[C@H]1C[C@@H]2[C@H]([C@@H](O)C[C@@]3(C)[C@H]2CC[C@]3(O)C(=O)CO)[C@@]2(C)C=CC(=O)C=C12` [METHYLPREDNISOLONE], the Inhibition (commonly the change of the read-out against control, counted positive when it falls) came to 20.28%.
On to `NC(=O)c1cnccn1` [PYRAZINAMIDE], for which the Inhibition is given as 10.9%.
`COCCOC(=O)C1=C(C)NC(C)=C(C(=O)OC(C)C)C1c1cccc([N+](=O)[O-])c1` (stereo not drawn) [NIMODIPINE]: the Inhibition is listed as 1.9%.
For `CC(=O)O.CNC(=N)NCCC[C@H](N)C(=O)O` [TILARGININE ACETATE], the Inhibition is -3.72%.
On to `CC(=O)OCC(=O)[C@@]1(O)CC[C@H]2[C@@H]3C[C@H](C)C4=CC(=O)C=C[C@]4(C)[C@H]3[C@@H](O)C[C@@]21C` [METHYLPREDNISOLONE ACETATE], for which the Inhibition is 10.69%.
As for `C[C@H]1O[C@@H](O[C@H]2[C@@H](O)C[C@H](O[C@H]3[C@@H](O)C[C@H](O[C@H]4CC[C@@]5(C)[C@H](CC[C@@H]6[C@@H]5C[C@@H](O)[C@]5(C)C(C7=CC(=O)OC7)CC[C@]65O)C4)O[C@@H]3C)O[C@@H]2C)C[C@H](O)[C@@H]1O` (stereo partly drawn), the Inhibition was found to be 10.13%.
On to `CCOC(=O)[C@H](CCc1ccccc1)N[C@H]1CCc2ccccc2N(CC(=O)O)C1=O.Cl` [BENAZEPRIL HYDROCHLORIDE], for which the Inhibition is 6.08%.
Consider `CC1CC2C3CCC4=CC(=O)C=CC4(C)[C@@]3(Cl)C(O)CC2(C)C1(O)C(=O)CO` (stereo partly drawn), for which the Inhibition was determined as 12.23%.
On to `CC1=C(CC(=O)O)c2cc(F)ccc2/C1=C\c1ccc([S+](C)[O-])cc1` (stereo not drawn), for which the Inhibition is listed as 14.02%.
Take `CC[C@]1(O)C[C@@H]2CN(CCc3c([nH]c4ccccc34)[C@@](C(=O)OC)(c3cc4c(cc3OC)N(C=O)[C@H]3[C@@](O)(C(=O)OC)[C@H](OC(C)=O)[C@]5(CC)C=CCN6CC[C@]43[C@@H]65)C2)C1.O=S(=O)(O)O`: the Inhibition is 3.74%.

The test system of the next experiment is Candida albicans. The settings on record: 20 µM.
Consider `C[C@]12CCC(=O)C=C1CC[C@@H]1[C@@H]2[C@@H](O)C[C@@]2(C)[C@H]1CC[C@]2(O)C(=O)COC(=O)CCC(=O)O` [HYDROCORTISONE HEMISUCCINATE ANHYDROUS], for which the Inhibition was 4.59%.
With `CNCC[C@@H](Oc1ccccc1C)c1ccccc1.Cl` [ATOMOXETINE HYDROCHLORIDE], the Inhibition turned out to be 3.59%.
For `CC1(C)C[C@@H]1C(=O)N/C(=C\CCCCSC[C@H](N)C(=O)O)C(=O)[O-].[Na+]` [CILASTATIN SODIUM], the Inhibition stood at 5.18%.
For the compound `CC(C)[C@H]1CC[C@H](C(=O)N[C@H](Cc2ccccc2)C(=O)O)CC1` [NATEGLINIDE], the Inhibition turned out to be 4.05%.
Regarding `CC(=O)O.CC(C)C[C@H](NC(=O)[C@@H](COC(C)(C)C)NC(=O)[C@H](Cc1ccc(O)cc1)NC(=O)[C@H](CO)NC(=O)[C@H](Cc1c[nH]c2ccccc12)NC(=O)[C@H](Cc1c[nH]cn1)NC(=O)[C@H]1CCC(=O)N1)C(=O)N[C@H](CCCNC(=N)N)C(=O)N1CCC[C@@H]1C(=O)NNC(N)=O`, the Inhibition was 2.52%.
Regarding `CC(N)(Cc1ccc(O)c(O)c1)C(=O)O` (stereo not drawn) [METHYLDOPA (RACEMIC)], the Inhibition was found to be 3.32%.
Consider `O=C(CCNNC(=O)c1ccncc1)NCc1ccccc1` [NIALAMIDE], for which the Inhibition was 4.06%.
For the compound `O=C1Nc2ccc(Cl)cc2[C@@](C#CC2CC2)(C(F)(F)F)O1` [EFAVIRENZ], the Inhibition is 3.86%.
For `Cl.O=C1c2c(O)ccc(O)c2C(=O)c2c(NCCNCCO)ccc(NCCNCCO)c21`, the Inhibition was -4.12%.
Still for that read-out and setting: as for `CCCCC(=O)O[C@H]1CC[C@H]2[C@@H]3CCc4cc(O)ccc4[C@H]3CC[C@]12C` [ESTRADIOL VALERATE], the figure is 0.66%; as for `CC(C)(C)NC[C@H](O)COc1nsnc1N1CCOCC1.O=C(O)/C=C\C(=O)O` [TIMOLOL MALEATE], -1.73%.
On the same count and under the same terms, as for `CC[C@@]1(O)C(=O)OCc2c1cc1n(c2=O)Cc2cc3c(CN(C)C)c(O)ccc3nc2-1.Cl` [TOPOTECAN HYDROCHLORIDE], the figure is 1.75%.
With `CNCCC=C1c2ccccc2CCc2ccccc21.Cl` [NORTRIPTYLINE HYDROCHLORIDE], the Inhibition is 1.73%.
Same read-out and setting: as for `O=C1CN(/N=C/c2ccc(-c3ccc([N+](=O)[O-])cc3)o2)C(=O)[N-]1.[Na+]` [DANTROLENE SODIUM], the figure is 0.63%; as for `CC(C(O)c1ccc(O)cc1)N1CCC(Cc2ccccc2)CC1.O.O=C(O)C(O)C(O)C(=O)O` (stereo not drawn), 2.38%.
For `CN(C)CCC[C@@]1(c2ccc(F)cc2)OCc2cc(C#N)ccc21.O=C(O)C(=O)O` [ESCITALOPRAM OXALATE], the Inhibition was determined as 3.94%.
Consider `CC(=O)[C@@]1(O)CC[C@H]2[C@@H]3C[C@H](C)C4=CC(=O)CC[C@]4(C)[C@H]3CC[C@@]21C`, for which the Inhibition worked out at 2.87%.
Turning to `Cl.O.c1cnc(N2CCN(Cc3ccc4c(c3)OCO4)CC2)nc1`, the Inhibition came to 3.11%.
Regarding `C[C@]12CC[C@@H]3c4ccc(OS(=O)(=O)[O-])cc4CC[C@H]3[C@@H]1CCC2=O.[Na+]` [ESTRONE SODIUM SULFATE], the Inhibition was found to be 3.72%.
In the case of `COc1ccc(Cl)cc1C(=O)NCCc1ccc(S(=O)(=O)NC(=O)NC2CCCCC2)cc1` [GLYBURIDE], the Inhibition is -0.39%.
Take `Cc1ccc(O)c([C@H](CCN(C(C)C)C(C)C)c2ccccc2)c1.O=C(O)C(O)C(O)C(=O)O` [TOLTERODINE TARTRATE]: the Inhibition was 4.41%.
Same read-out and setting: next, `CCOC(=O)[C@@H](CCc1ccccc1)N[C@@H](C)C(=O)N1CCC[C@H]1C(=O)O.O=C(O)/C=C\C(=O)O`: 0.69%.
Take `CC1=Nc2ccc(Cl)cc2S(=O)(=O)N1` [DIAZOXIDE]: the Inhibition came to 4.07%.
On to `C[C@]12C=CC(=O)C=C1CC[C@@H]1[C@@H]2C(=O)C[C@@]2(C)[C@H]1CC[C@]2(O)C(=O)CO` [PREDNISONE], for which the Inhibition stood at 1.91%.
As to `C[C@]12CCC(=O)C=C1CC[C@@H]1[C@@H]2C(=O)C[C@@]2(C)[C@H]1CC[C@]2(O)C(=O)CO` [CORTISONE], the Inhibition amounted to 4.46%.
On to `CCCC(CCC)C(=O)O` [VALPROIC ACID], for which the Inhibition came out at 5.05%.
For the compound `CNC(=C[N+](=O)[O-])NCCSCc1ccc(CN(C)C)o1.Cl` [RANITIDINE HYDROCHLORIDE], the Inhibition stood at 2.99%.
In the case of `CC(C[N+](C)(C)C)OC(N)=O.[Cl-]` (stereo not drawn) [BETHANECHOL CHLORIDE], the Inhibition is 0.53%.
Turning to `C[C@H]1C[C@@H]2[C@H]([C@@H](O)C[C@@]3(C)[C@H]2CC[C@]3(O)C(=O)CO)[C@@]2(C)C=CC(=O)C=C12` [METHYLPREDNISOLONE], the Inhibition amounted to 2.95%.
The same measure, in the same setting: as for `NC(=O)c1cnccn1` [PYRAZINAMIDE], the figure is 1.92%.
As to `COCCOC(=O)C1=C(C)NC(C)=C(C(=O)OC(C)C)C1c1cccc([N+](=O)[O-])c1` (stereo not drawn) [NIMODIPINE], the Inhibition came to 5.34%.
As to `CC(=O)O.CNC(=N)NCCC[C@H](N)C(=O)O` [TILARGININE ACETATE], the Inhibition is 2.96%.
Same read-out and setting: next, `CC(=O)OCC(=O)[C@@]1(O)CC[C@H]2[C@@H]3C[C@H](C)C4=CC(=O)C=C[C@]4(C)[C@H]3[C@@H](O)C[C@@]21C` [METHYLPREDNISOLONE ACETATE]: -0.69%; `C[C@H]1O[C@@H](O[C@H]2[C@@H](O)C[C@H](O[C@H]3[C@@H](O)C[C@H](O[C@H]4CC[C@@]5(C)[C@H](CC[C@@H]6[C@@H]5C[C@@H](O)[C@]5(C)C(C7=CC(=O)OC7)CC[C@]65O)C4)O[C@@H]3C)O[C@@H]2C)C[C@H](O)[C@@H]1O` (stereo partly drawn): 4.95%; `CCOC(=O)[C@H](CCc1ccccc1)N[C@H]1CCc2ccccc2N(CC(=O)O)C1=O.Cl` [BENAZEPRIL HYDROCHLORIDE]: 3.12%.
As to `CC1CC2C3CCC4=CC(=O)C=CC4(C)[C@@]3(Cl)C(O)CC2(C)C1(O)C(=O)CO` (stereo partly drawn), the Inhibition came out at 3.02%.
In the case of `CC1=C(CC(=O)O)c2cc(F)ccc2/C1=C\c1ccc([S+](C)[O-])cc1` (stereo not drawn), the Inhibition stood at 3.98%.
With `CC[C@]1(O)C[C@@H]2CN(CCc3c([nH]c4ccccc34)[C@@](C(=O)OC)(c3cc4c(cc3OC)N(C=O)[C@H]3[C@@](O)(C(=O)OC)[C@H](OC(C)=O)[C@]5(CC)C=CCN6CC[C@]43[C@@H]65)C2)C1.O=S(=O)(O)O`, the Inhibition is 2.01%.
